The results in this text go back to the supplement of paper PMC3342239.

Each structure is given as a SMILES string. Where a name gives a salt, the structure may show the parent alone.

This experiment deals with Saccharomyces cerevisiae. The experiment is described as follows: fraction of cells in G1 phase (DNA content, flow cytometry); higher = more cells with unreplicated DNA (G1 delay). The following applies: temperature: 30 C; YPD; JTY2953 pdr5 snq2 (sensitized); drug added to: cultures diluted from stationary phase; 6-7 h. The procedure, abridged:
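Library drugs were added to S. cerevisiae in YPD at 30°C, with fixation after 6–7 h for sensitized JTY2953 diluted 1∶200 from overnight and given a final 20 µg/ml, 6 h for dividing JTY2953, and 4.33 h for BY4741. Ethanol-fixed cells stained with SYTOX Green were read by flow cytometry, 10,000 events each. The G1 fraction is the ratio of the Dean-Jett-Fox G1 peak area to the G1 plus G2/M areas.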
(A flow cytometer gives signals particle by particle.)
In the case of `CCCSc1ccc2[nH]c(NC(=O)OC)nc2c1` [Albendazole] (75.3761 µM), the “fraction of cells in G1 phase” value came to 0.475.

For `C[C@H]1C[C@H]2[C@@H]3CCC4=CC(=O)C=C[C@]4(C)[C@@]3(F)[C@@H](O)C[C@]2(C)[C@@]1(O)C(=O)CO` [Betamethasone] (39.6353 µM), the “fraction of cells in G1 phase” value is 0.508.

For `CCCOc1ccccc1-c1nc2[nH]nnc2c(=O)[nH]1` [Zaprinast] (73.7243 µM), the “fraction of cells in G1 phase” value was determined as 0.482.

For `CC[C@@]1(O)C(=O)OCc2c1cc1n(c2=O)Cc2cc3cc(O)ccc3nc2-1` [10-hydroxycamptothecin] (54.8906 µM), the “fraction of cells in G1 phase” value stood at 0.499.

Turning to `CCCCC[C@H](O)/C=C/[C@@H]1[C@@H](C/C=C\CCCC(=O)O)[C@@H](O)C[C@H]1O` [Dinoprost] (56.4189 µM), the “fraction of cells in G1 phase” value amounted to 0.523.

Consider `COC(=O)C1=C(C)NC(C)=C(C(=O)OC)C1c1ccccc1[N+](=O)[O-]` [Nifedipine] (57.7463 µM), for which the “fraction of cells in G1 phase” value is 0.551.

`CC(C)(C)NCC(O)c1ccc(O)c(CO)c1` (stereo not given) [Salbutamol sulfate] (83.5711 µM): the “fraction of cells in G1 phase” value is 0.535.

Take `C[C@]12CC[C@@H]3c4ccc(O)cc4C[C@@H](CCCCCCCCC[S+]([O-])CCCC(F)(F)C(F)(F)F)[C@H]3[C@@H]1CC[C@@H]2O` (stereo not given in full) [Fulvestrant] (32.9606 µM): the “fraction of cells in G1 phase” value came out at 0.458.

As for `CN(CCOc1ccc(NS(C)(=O)=O)cc1)CCc1ccc(NS(C)(=O)=O)cc1` [Dofetilide] (45.2927 µM), the “fraction of cells in G1 phase” value came out at 0.551.

As for `CCN1CCN(C(=O)N[C@@H](C(=O)N[C@@H]2C(=O)N3[C@@H]2SC(C)(C)[C@@H]3C(=O)O)c2ccccc2)C(=O)C1=O` [Piperacillin] (38.6425 µM), the “fraction of cells in G1 phase” value amounted to 0.462.
